Assay results from PubChem BioAssay (NCATS).
Inconclusive results are not listed. A call without a number means that no potency is given here. A number with no mark means an inactive call. Activity calls are given as the source filed them. Calls follow the shape of the dose curve; as a rule, active = well fitted curve in the direction sought with a large enough effect; inconclusive = small, poorly fitted or top-dose-only effect, or another doubt; inactive = no such curve, though single readings can be large; an effect the other way counts as inactive or inconclusive.

How the values were obtained:
Hek293T = assay: Primary qHTS to identify gynecologic anti-cancer compounds using libraries of approved drugs and bioactive compounds (AID 1345084); details: Gynecologic cancer cell panel viability, ATPlite luminescence, 48 h, control line for the selectivity index; series mostly up to 57.5 µM; also: nearly all actives have a fitted effect of over 55% in size
How it was run: (§1)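 Cells, 1,000 per well, were allowed to settle for 16 h at 37 C before compound addition. Five concentrations were tested for 48 h, and viability was read by ATPlite luminescence after 15 min at room temperature.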

JEG-3 = assay: as above; details: Gynecologic cancer cell panel viability, ATPlite luminescence, 48 h; series mostly up to 57.5 µM
How it was run: as §1

OV90 = assay: as above; details: Gynecologic cancer cell panel viability, ATPlite luminescence, 48 h; series mostly up to 57.5 µM
How it was run: as §1

PA-1 = assay: as above; details: Gynecologic cancer cell panel viability, ATPlite luminescence, 48 h; series mostly up to 57.5 µM
How it was run: as §1

SKOV3 = assay: as above; details: Gynecologic cancer cell panel viability, ATPlite luminescence, 48 h; series mostly up to 57.5 µM
How it was run: as §1

Tov-21-G = assay: as above; details: Gynecologic cancer cell panel viability, ATPlite luminescence, 48 h; series mostly up to 57.5 µM
How it was run: as §1

Tov112D = assay: as above; details: Gynecologic cancer cell panel viability, ATPlite luminescence, 48 h; series mostly up to 57.5 µM
How it was run: as §1

[1] = Drug repurposing screens with cells derived from glioblastoma tumor samples (AID 1345199); details: GBM patient neurospheres viability, ATP luminescence, 48 h; also: nearly all actives have a fitted effect of over 40% in size; also: potency is read from the fitted curve at half-maximal effect
How it was run: (§2)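 Four patient lines of CD133+ GBM neurospheres were screened at several concentrations; hits were retested in those lines plus three slower-growing GBM lines, using 48-hour treatment and ATP-based viability.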

astro = assay: as above; details: viability, ATP luminescence, 48 h; series mostly up to 45.9 µM
How it was run: as §2

[2] = at 45.9 µM (top of the series), tumour line B
[3] = at 45.9 µM (top of the series), tumour line D
[4] = at 46 µM (top of the series), tumour line A
[5] = at 46.1 µM (top of the series), tumour line C
[6] = at 20 µM (top of the series), tumour line C
[7] = at 21.2 µM (top of the series), tumour line B
[8] = at 21.2 µM (top of the series), tumour line D
[9] = at 21.3 µM (top of the series), tumour line A

SMILES	Potency (Hek293T)	Potency (JEG-3)	Potency (OV90)	Potency (PA-1)	Potency (SKOV3)	Potency (Tov-21-G)	Potency (Tov112D)	activity, negative = cell killing [1, 2] [%]	activity, negative = cell killing [1, 3] [%]	activity, negative = cell killing [1, 4] [%]	activity, negative = cell killing [1, 5] [%]	Potency (astro)	Potency ([1]; tumour line D)	activity, negative = cell killing [1, 6] [%]	activity, negative = cell killing [1, 7] [%]	activity, negative = cell killing [1, 8] [%]	activity, negative = cell killing [1, 9] [%]
CCCCN1CCCC[C@H]1C(=O)Nc1c(C)cccc1C	inactive	inactive	inactive	inactive	inactive	inactive	inactive	-6.49	-12.7	-27.7	5.13	inactive	–	–	–	–	–
CCC(=O)c1ccc(O)cc1	inactive	inactive	inactive	inactive	inactive	inactive	inactive	-5.56	-10.1	-28.1	-21.6	inactive	–	–	–	–	–
Cn1c(=O)c2c(ncn2CC2OCCO2)n(C)c1=O	inactive	inactive	inactive	inactive	inactive	inactive	inactive	-0.596	-3.46	-20.3	-4.14	inactive	–	–	–	–	–
COC(=O)C1=C(C)NC(C)=C(C(=O)OC)C1c1ccccc1[N+](=O)[O-]	inactive	inactive	inactive	inactive	inactive	inactive	inactive	–	–	–	–	–	–	–	–	–	–
Nc1ncnc2c1ncn2[C@@H]1O[C@H](CO)[C@@H](O)[C@H]1O	inactive	inactive	inactive	inactive	inactive	inactive	inactive	4.34	12.4	-12.9	-3.63	inactive	–	–	–	–	–
O=Cc1ccccc1C=O	inactive	inactive	inactive	inactive	inactive	inactive	inactive	–	–	–	-17	–	35.5 µM (active)	–	–	–	–
O=C1NC(=O)[C@@]2(CCOc3ccc(F)cc32)N1	inactive	inactive	inactive	inactive	inactive	inactive	inactive	-4.87	4.44	-16.6	-0.68	inactive	–	–	–	–	–
CC1CC(OC(=O)C(O)c2ccccc2)CC(C)(C)N1C (stereo not given)	inactive	inactive	inactive	inactive	inactive	inactive	inactive	-1.01	1.15	-25.8	-11	inactive	–	14.2	1.64	-6.11	–
CCCOC(=O)c1ccccc1	inactive	inactive	inactive	inactive	inactive	inactive	inactive	-11.5	1.56	-26.7	-15.4	inactive	–	–	–	–	–
CCC(=O)Nc1ccc(O)cc1	inactive	inactive	inactive	inactive	inactive	inactive	inactive	-16	-0.42	-15.2	-16.9	inactive	–	–	–	–	–
CC(=O)NC(Cc1ccccc1)C(=O)O (stereo not given)	inactive	inactive	inactive	inactive	inactive	inactive	inactive	-12.3	-6.53	-20.1	-23.9	inactive	–	–	–	–	–
CCOc1ccc2ccccc2c1C(=O)N[C@@H]1C(=O)N2[C@@H]1SC(C)(C)[C@@H]2C(=O)O	inactive	inactive	inactive	inactive	inactive	inactive	inactive	–	–	–	–	inactive	–	10.1	-3.6	-26.3	-12.7
NC(CSCC(=O)O)C(=O)O (stereo not given)	inactive	inactive	inactive	inactive	inactive	inactive	inactive	-1.36	-6.13	-25.4	-7.6	inactive	–	–	–	–	–
CC1=C(C/C=C(\C)CCC[C@H](C)CCC[C@H](C)CCCC(C)C)C(=O)c2ccccc2C1=O	inactive	inactive	inactive	inactive	inactive	inactive	inactive	–	–	–	–	–	–	–	–	–	–
CCCCCCCCCCCCCCCCCCOCC(O)CO (stereo not given)	inactive	inactive	inactive	inactive	inactive	inactive	inactive	0.27	9.38	-23.8	24.6	inactive	–	–	–	–	–
Nc1ccc(S(=O)(=O)Nc2ccc(Cl)nn2)cc1	inactive	inactive	inactive	inactive	inactive	inactive	inactive	-5.57	-3.89	–	-7.4	inactive	–	-15.3	-15.4	-6	-27.3
